Laboratory results as given in PubChem BioAssay.

Test system: XIP peptide (Xip251-270)
Assay: compounds binding XIP fragment 251-270 – biochemical, small-molecule microarray, fluorescence 635/667 nm, 0.5 µg/mL protein, primary screen (AID 1183)
Conditions: fluorescence 635 nm, higher = more signal

SMILES	composite z-score
Cc1cc(C)c(C(O)C2C=CC3C(=O)N(C)C(=O)C3N2N2CCCCC2)c(C)c1 (stereo unspecified)	0.849
CCCNC(=O)[C@@]1(Sc2ccc(C)cc2)CC(=O)N(Cc2ccccc2Cl)[C@@H]1c1ccc(CO)cc1	-0.271
Cc1ccc(S[C@]2(C(=O)NC3CC3)CC(=O)N(Cc3cc(C(F)(F)F)cc(C(F)(F)F)c3)[C@@H]2c2ccc(CO)cc2)cc1	-0.0124
COC(=O)C[C@H]1O[C@]2(C(=O)N(Cc3ccccc3)c3ccc(I)cc32)[C@@H](C)[C@@H]1[Si](C)(C)c1ccc(OC)cc1	-0.0988
O=C(NCC(O)CO)[C@]1(Cc2ccccc2)N=C(c2ccc(OCCCO)cc2)O[C@@H]1c1ccccc1 (stereo partly specified)	0.776
CCOC(=O)C[C@H]1[C@H](OC(=O)Cc2ccc3c(c2)OCO3)[C@@H](NC(=O)CC(C)C)c2cc(OCCCO)ccc2N1C(=O)c1ccccc1	-0.487
COc1ccc([Si](C)(C)[C@H]2[C@H](CCO)O[C@@]3(C(=O)N(Cc4ccc(N5CCCCC5=O)cc4)c4ccccc43)[C@@H]2C)cc1	0.81
COc1ccc(CCN2C(=O)[C@@]3(c4ccc([N+](=O)[O-])cc4)CC(=O)N(CC45CC6CC(CC(C6)C4)C5)[C@@H]3c3ccc(CO)cc32)cc1	0.93
COCCCNC(=O)[C@@]1(Sc2ccc(C)cc2)CC(=O)N(Cc2cc(C(F)(F)F)cc(C(F)(F)F)c2)[C@@H]1c1ccc(CO)cc1I	-0.413
CN(C)CCCC[C@@H]1NC(=O)[C@@H]2C[C@H](C(=O)O)[C@H](c3ccc(O)cc3)N2C1=O	0.386
O=C1OCC=C[C@H]2OC34C=CCN(Cc5ccccc5)C(=O)[C@H]3N(CCO)C(=O)[C@@H]4[C@@H]12 (stereo partly specified)	0.666
C=C(C(=O)CC[C@H](OC(=O)c1ccccc1-c1ccccc1C(=O)O)c1ccc(CO)o1)C(C)C	0.697
C=C(COC)C(=O)CC[C@H](OC(=O)c1ccccc1-c1ccccc1C(=O)O)c1cccc(OCCO)c1	0.569
O=C(NCc1ccccc1)[C@@]1(Cc2ccccc2)COC(c2ccc(OCCCO)cc2)=N1	0.75
CC(C)CN1C(=O)[C@@]2(Cc3ccccc31)c1ccccc1C(=O)N(C1CCCCC1)[C@H]2c1ccc(CO)cc1	-0.906
CC(=O)NCCCC[C@@H]1NC(=O)[C@@H]2C[C@H](C(=O)NCc3ccc(F)cc3)[C@H](c3cccc(OCCO)c3)N2C1=O	0.117
CC(C)[C@H]1NC(=O)[C@@]23C(=O)N[C@@H](Cc4ccccc4)C2[C@H](C)[C@@]2(C)O[C@H]2C3/C=C/C/C=C\CNC(=O)[C@H](C)NC1=O (stereo partly specified)	-0.791
COC(=O)[C@@]1(Cc2ccc(OC)cc2)[C@H]2c3cc(C(=O)N(C)C)n(CCc4ccc(OC)c(Br)c4)c3C[C@H]2CN1C(=O)c1ccccc1	0.351
O=C1O[C@@H](c2ccccc2)[C@@H](c2ccccc2)N2[C@@H](c3ccc(OCCO)cc3)[C@]3(C(=O)Nc4ccc(C#CCCO)cc43)[C@@H](C(=O)N3CCN(c4ncccn4)CC3)[C@H]12	0.721
O=C1O[C@H](c2ccccc2)[C@H](c2ccccc2)N2[C@H]1[C@@H](C(=O)Nc1nc3ccccc3s1)[C@]1(C(=O)Nc3ccc(C#CC4=CCCCC4)cc31)[C@H]2c1ccccc1OCCO	0.0555
[N-]=[N+]=Nc1ccccc1C[C@@]1(C(=O)N2CCOCC2)N=C(c2ccc(OCCCO)cc2)O[C@@H]1c1ccccc1N=[N+]=[N-]	0.348
O=C1O[C@@H](c2ccccc2)[C@@H](c2ccccc2)N2[C@@H](c3ccc(O)cc3)[C@]3(C(=O)Nc4ccc(C#CC5(O)CCCCCC5)cc43)[C@@H](C(=O)Nc3nc4ccccc4s3)[C@H]12	0.756
COc1ccc([C@H]2C[C@H]3C(Br)=C[C@]2(OC)C(=O)[C@]32CO2)cc1	0.261
CO[C@H]1O[C@H](CO)[C@@H](OC(=O)Nc2ccc(Oc3ccccc3)cc2)[C@H](OC(=O)Nc2ccccc2-c2ccccc2)[C@H]1OC(=O)Nc1ccccc1-c1ccccc1	0.832
O=C1OCCC/C=C\[C@H]2OC34C=CCN(CCN5CCOCC5)C(=O)[C@H]3N(CCCCCO)C(=O)[C@@H]4C12 (stereo partly specified)	-0.733

Test system: not listed separately
Assay: blood-stage malaria parasite viability loss – strain 3D7, DAPI fluorescence, 100 nL, primary screen (AID 1184);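 further: parasites grown inside human red blood cells in medium with human serum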
Conditions: P. falciparum 3D7 growth, 3 d, higher = more signal

SMILES	z-score
COc1ccc([Si](C)(C)[C@@H]2[C@@H](CCO)O[C@]3(C(=O)N(Cc4ccc(NC(=O)[C@H](C)O)cc4)c4ccccc43)[C@H]2C)cc1	-2.79
O=C(NCc1ccccc1)[C@@]1(CCS(=O)(=O)c2ccccc2)COC(c2ccc(OCCCO)cc2)=N1	-2.26
C=C(C)[C@@H]1CC=C(C(O)C2C=CC3C(=O)NC(=O)C3N2Nc2ccccn2)CC1 (stereo partly specified)	0.982
CCOC(=O)[C@H]1C/C=C/C[C@H](C(=O)OCC)C(=O)O[C@H]2[C@@H](OC)O[C@H](CO)[C@@H](OC(=O)Nc3ccc(Br)cc3)[C@@H]2OC1=O	-1.85
C=CCC(OC(C)=O)[C@@H]1[C@@H](N(Cc2ccc(-c3ccccc3)cc2)C(=O)c2ccc(C)cc2)c2cc(OCCCO)ccc2N1C(=O)c1ccc(-c2ccccc2)cc1 (stereo partly specified)	-2.66
C=CC[C@]1(C(=O)O)N=C(c2ccc(OCCCO)cc2)O[C@H]1c1ccccc1N=[N+]=[N-]	-1.3
CN(C)CCCC[C@@H]1NC(=O)[C@@H]2C[C@H](C(=O)NCCCCCNC(=O)CS)[C@H](c3ccc(O)cc3)N2C1=O	0.386
C=CC[C@]1(C(N)=O)N=C(c2ccc(OCCCO)cc2)O[C@H]1c1ccccc1CN=[N+]=[N-]	-2.04
C[C@H]1NC(=O)[C@@H](C)NC(=O)[C@@]23C(=O)N[C@@H](Cc4ccccc4)C2[C@H](C)[C@@]2(C)O[C@H]2C3/C=C/C/C=C\CNC1=O (stereo partly specified)	-0.428
C[C@]1(C(=O)NCCN2CCOCC2)c2ccccc2C(=O)N(Cc2ccccc2)[C@H]1c1ccc(CO)cc1	-1.22
C[C@@H]1NC(=O)[C@H](Cc2ccccc2)NC(=O)[C@@]23C(=O)N[C@@H](Cc4ccccc4)C2[C@H](C)[C@@]2(C)O[C@H]2C3/C=C/C/C=C\CNC1=O (stereo partly specified)	-0.5
Cc1cc(C)c(C(O)C2C=CC3C(=O)N(C)C(=O)C3N2N2CCCCC2)c(C)c1 (stereo unspecified)	1.09
CCCNC(=O)[C@@]1(Sc2ccc(C)cc2)CC(=O)N(Cc2ccccc2Cl)[C@@H]1c1ccc(CO)cc1	-1.79
Cc1ccc(S[C@]2(C(=O)NC3CC3)CC(=O)N(Cc3cc(C(F)(F)F)cc(C(F)(F)F)c3)[C@@H]2c2ccc(CO)cc2)cc1	-0.442
COC(=O)C[C@H]1O[C@]2(C(=O)N(Cc3ccccc3)c3ccc(I)cc32)[C@@H](C)[C@@H]1[Si](C)(C)c1ccc(OC)cc1	-3.07
O=C(NCC(O)CO)[C@]1(Cc2ccccc2)N=C(c2ccc(OCCCO)cc2)O[C@@H]1c1ccccc1 (stereo partly specified)	-1.62
CCOC(=O)C[C@H]1[C@H](OC(=O)Cc2ccc3c(c2)OCO3)[C@@H](NC(=O)CC(C)C)c2cc(OCCCO)ccc2N1C(=O)c1ccccc1	-0.584
COc1ccc([Si](C)(C)[C@H]2[C@H](CCO)O[C@@]3(C(=O)N(Cc4ccc(N5CCCCC5=O)cc4)c4ccccc43)[C@@H]2C)cc1	-1.39

SMILES	z-score
COc1ccc(CCN2C(=O)[C@@]3(c4ccc([N+](=O)[O-])cc4)CC(=O)N(CC45CC6CC(CC(C6)C4)C5)[C@@H]3c3ccc(CO)cc32)cc1	-1.07
COCCCNC(=O)[C@@]1(Sc2ccc(C)cc2)CC(=O)N(Cc2cc(C(F)(F)F)cc(C(F)(F)F)c2)[C@@H]1c1ccc(CO)cc1I	-0.709
CN(C)CCCC[C@@H]1NC(=O)[C@@H]2C[C@H](C(=O)O)[C@H](c3ccc(O)cc3)N2C1=O	-1.35
O=C1OCC=C[C@H]2OC34C=CCN(Cc5ccccc5)C(=O)[C@H]3N(CCO)C(=O)[C@@H]4[C@@H]12 (stereo partly specified)	0.438
C=C(C(=O)CC[C@H](OC(=O)c1ccccc1-c1ccccc1C(=O)O)c1ccc(CO)o1)C(C)C	-0.241
C=C(COC)C(=O)CC[C@H](OC(=O)c1ccccc1-c1ccccc1C(=O)O)c1cccc(OCCO)c1	-0.034
O=C(NCc1ccccc1)[C@@]1(Cc2ccccc2)COC(c2ccc(OCCCO)cc2)=N1	-2.15
CC(C)CN1C(=O)[C@@]2(Cc3ccccc31)c1ccccc1C(=O)N(C1CCCCC1)[C@H]2c1ccc(CO)cc1	-1.38
CC(=O)NCCCC[C@@H]1NC(=O)[C@@H]2C[C@H](C(=O)NCc3ccc(F)cc3)[C@H](c3cccc(OCCO)c3)N2C1=O	0.447
CC(C)[C@H]1NC(=O)[C@@]23C(=O)N[C@@H](Cc4ccccc4)C2[C@H](C)[C@@]2(C)O[C@H]2C3/C=C/C/C=C\CNC(=O)[C@H](C)NC1=O (stereo partly specified)	-0.162
COC(=O)[C@@]1(Cc2ccc(OC)cc2)[C@H]2c3cc(C(=O)N(C)C)n(CCc4ccc(OC)c(Br)c4)c3C[C@H]2CN1C(=O)c1ccccc1	-1.28
O=C1O[C@@H](c2ccccc2)[C@@H](c2ccccc2)N2[C@@H](c3ccc(OCCO)cc3)[C@]3(C(=O)Nc4ccc(C#CCCO)cc43)[C@@H](C(=O)N3CCN(c4ncccn4)CC3)[C@H]12	-2.03
O=C1O[C@H](c2ccccc2)[C@H](c2ccccc2)N2[C@H]1[C@@H](C(=O)Nc1nc3ccccc3s1)[C@]1(C(=O)Nc3ccc(C#CC4=CCCCC4)cc31)[C@H]2c1ccccc1OCCO	-2.09
[N-]=[N+]=Nc1ccccc1C[C@@]1(C(=O)N2CCOCC2)N=C(c2ccc(OCCCO)cc2)O[C@@H]1c1ccccc1N=[N+]=[N-]	-2.28
O=C1O[C@@H](c2ccccc2)[C@@H](c2ccccc2)N2[C@@H](c3ccc(O)cc3)[C@]3(C(=O)Nc4ccc(C#CC5(O)CCCCCC5)cc43)[C@@H](C(=O)Nc3nc4ccccc4s3)[C@H]12	-0.697
COc1ccc([C@H]2C[C@H]3C(Br)=C[C@]2(OC)C(=O)[C@]32CO2)cc1	0.755
CO[C@H]1O[C@H](CO)[C@@H](OC(=O)Nc2ccc(Oc3ccccc3)cc2)[C@H](OC(=O)Nc2ccccc2-c2ccccc2)[C@H]1OC(=O)Nc1ccccc1-c1ccccc1	-2.09
O=C1OCCC/C=C\[C@H]2OC34C=CCN(CCN5CCOCC5)C(=O)[C@H]3N(CCCCCO)C(=O)[C@@H]4C12 (stereo partly specified)	1.82
